The results in this text go back to PubChem BioAssay (NCI).

Compounds without any hit were thinned out: in the full panel of roughly 83,000, 20% have a hit.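 Method: cells in 96-well plates; compound added at one concentration; 48 h incubation; percent growth measured; values under 10 scored active.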 A number with no mark means an inactive call. Calls of active or inactive are those of the source.

The experiment concerns SF-539 CNS. Put plainly: NCI-60 one-dose screen, 48 h (100 = growth as untreated, 0 = no growth, -100 = all killed). To be noted: 10 µM unless noted.
Turning to `COc1cc2c(=O)n(C3CCCCCCC3)c3c4cc[nH]c4ncc3c2cc1OC`, the growth was -0.216% (active).

As for `C1CCC([PH+](C2CCCCC2)C2CCCCC2[PH+](C2CCCCC2)C2CCCCC2)CC1.[Au].[CH-]1CCCCC1CC1CCCC[N-]1` (configuration not stated), the growth is -75.1% (active).

In the case of `CCCCN1CCCC[C@@H]1C(=O)N[C@H](C(=O)N(C)[C@H](C[C@@H](OC(C)=O)c1nc(C(=O)NC2CCC(C(=O)OC)CC2)cs1)C(C)C)C(C)C` (some centres not stated), the growth is -5.06% (active).

Regarding `CS(=O)(=O)CCN1CC2CCCC(C2)C1`, the growth is 100%.

For the molecule `COC(=O)[C@@H](C)C[C@H](Cc1ccccc1)NC(=O)c1nc([C@@H](C[C@H](C(C)C)N(C)C(=O)[C@@H](NC(=O)[C@H]2CCCCN2C)C(C)C)OC(C)=O)sc1C(C)C`, the growth was -22.2% (active).

Regarding `C=CC[Se]C(=O)c1ccccc1OC(C)=O`, the growth is -82.4% (active).

Turning to `CC(C)[C@@H]1NC(=O)[C@]2(C)CSC(=N2)c2csc(n2)CNC(=O)C[C@@H](/C=C/CCS)OC1=O`, the growth is 21%.

As to `Clc1cccc(Cl)c1Cl`, the growth is 100%.

With `O=C(CC1(O)C(=O)Nc2ccc(Cl)cc21)c1ccc(C(=O)NCC2CCC3(CC2)OOC2(CCCCC2)OO3)cc1` (configuration not stated), the growth is -52.5% (active).

Consider `COc1ccc(C(O)(C(=O)O)c2ccc(OC)cc2)cc1`, for which the growth was 86.8%.

On to `CCn1c2ccccc2c2cc(C(=O)c3ccc(C)c4ccccc34)ccc21`, for which the growth was -5.79% (active).

Turning to `COC(=O)[C@]12CCC(C)(C)C[C@H]1[C@H]1C(=O)C[C@@H]3[C@@]4(C)C[C@@]5(CC(C)(C)[C@@H]4CC[C@@]3(C)[C@]1(C)CC2)OO[C@@](C)(C(F)(F)F)O5`, the growth was 101%.

Take `CC[C@]12C=CCN3CC[C@@]4(c5ccc(OC)cc5N(C)[C@H]4[C@@](O)(C(=O)OC)[C@@H]1OC(=O)CCCC[P+](c1ccccc1)(c1ccccc1)c1ccccc1)[C@@H]32`: the growth is 19%.

With `CCCCCCCCOC(=O)CCN1CC1`, the growth was 99.4%.

Take `CC1[C@H](C)OC(=O)CC(O)CC(O)CC(O)CCC(O)C(O)C[C@]2(O)CC(O)C(C(=O)O)C(CC(OC3O[C@H](C)[C@@H](O)[C@H](N)[C@@H]3O)/C=C/C=C/C=C/C=C/CC/C=C/C=C/[C@H](C)[C@H]1O)O2` (some centres not stated): the growth is 96.1%.

Take `c1cc2c(c3c1CCNC3)OCO2`: the growth was 105%.

Consider `Cc1ccc(N2COOC3(OOC2)C2CC4CC(C2)CC3C4)cc1`, for which the growth is 96.5%.

Take `O=C(CC1(O)C(=O)N(Cc2ccccc2)c2ccc(Br)cc21)c1ccc(C(=O)NCC2CCC3(CC2)OOC2(CCCCC2)OO3)cc1` (configuration not stated): the growth was -85.1% (active).

On to `C[C@@H]1C[C@@]2(C)[C@@H](CC[C@@H]3[C@@H]2CC[C@]2(C)C(=O)CC[C@@H]32)CC1=O`, for which the growth is 95%.

For the molecule `CCN(CC)c1ccc2c(c1)OC(N)=C(C#N)C2c1cc(OC)c2c(c1)OCO2` (configuration not stated), the growth is 3.37% (active).

Take `O=P(Oc1ccc(Cl)cc1)(N1CC1)N1CC1`: the growth was 81.4%.

In the case of `O=[N+]([O-])c1cc(I)cc([N+](=O)[O-])c1`, the growth is 101%.

Turning to `CC(=O)O[C@H](C[C@H](C(C)C)N(C)C(=O)[C@@H](NC(=O)[C@H]1CCCCN1C)C(C)(C)C)c1nc(C(=O)N[C@@H](Cc2ccccc2)C[C@H](C)C(=O)O)cs1`, the growth is -10.9% (active).

Take `CC[C@H](C)[C@H](NC(=O)[C@H]1CCCCN1C)C(=O)N(C)[C@H](C[C@@H](O)c1nc(C(=O)N[C@@H](Cc2ccccc2)C[C@H](C)C(=O)O)cs1)C(C)C`: the growth is 83.6%.

`CN1CCC(O)(c2ccc(F)cc2)C(C(=O)c2ccc(F)cc2)C1` (configuration not stated): the growth is 96.8%.

For the molecule `O=C1NC(=O)C(=Cc2cccn2CCCCCn2c3ccccc3c(=O)c3ccccc32)C(=O)N1`, the growth was 102%.

Regarding `COC(=O)[C@@H](C[C@H](Cc1ccccc1)NC(=O)c1csc([C@@H](C[C@H](C(C)C)N(C)C(=O)[C@@H](NC(=O)[C@H]2CCCCN2C)C(C)C)OC(C)=O)n1)NC(=O)OCc1ccccc1`, the growth is -19.1% [9.5 µM] (active).

Take `CN(C)CCCOc1ccc2c(c1)c(C(=O)C(=O)NCCO)cn2Cc1ccccc1`: the growth was 103%.

As for `COc1cc(C=Nc2cc(Cl)cc(Cl)c2)ccc1N(CCCl)CCCl`, the growth is 89.3%.

For the molecule `CCOC(=O)N[C@H]1CCc2c(Br)c(OC)c(OC)c(OC)c2-c2ccc(SC)c(=O)cc21`, the growth was -31.9% (active).

`C/C(CC(C)(C)N1CC1)=N\NC(=O)Nc1cccc2ccccc12`: the growth was 70.3%.

For `C[C@]12CCc3sc(-c4ccccc4O)nc3C1=CC[C@@H]1[C@@H]2CC[C@]2(C)C(=O)CC[C@@H]12`, the growth was 105%.

As for `CC[C@H](C)[C@H](NC(=O)[C@H]1CCCCN1C)C(=O)N(C)[C@H](CC(=O)c1nc(C(=O)N[C@@H](Cc2ccccc2)C[C@H](C)C(=O)O)cs1)C(C)C`, the growth was 75.8%.

For `COc1cccc(/C=C/[N+](=O)[O-])c1`, the growth was 50.8%.

On to `O=C1CC2(CC3(Cl)C(Cl)=C(Cl)C2(Cl)C3(Cl)Cl)C(=O)O1` (configuration not stated), for which the growth was 114%.

`CC12CCC3C(CCC4=CC(=O)CCC43CF)C1CCC2=O` (configuration not stated): the growth is 106%.

With `Nc1ccc(-c2nc3cc(F)ccc3[se]2)cc1F`, the growth was 86.9%.
